# A number with no mark means an inactive call. The source made the active and inactive calls. How the calls were made is not given here.
# Molecular target: L-lactate dehydrogenase (Plasmodium falciparum (isolate CDC / Honduras)) (UniProt Q27743)
# Experiment: PfLDH activity inhibition – cell lysate, 3D7 strain, counter-screen for P. falciparum growth inhibition project (AID 2304);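 further: 0% = vehicle and 100% = reference inhibitor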
# Conditions: P. falciparum 3D7 crude extract, LDH APAD/NBT absorbance; at 2 µM; stronger effect = higher value
# Sequence of L-lactate dehydrogenase (Plasmodium falciparum (isolate CDC / Honduras)) (Q27743 whole entry, looked up): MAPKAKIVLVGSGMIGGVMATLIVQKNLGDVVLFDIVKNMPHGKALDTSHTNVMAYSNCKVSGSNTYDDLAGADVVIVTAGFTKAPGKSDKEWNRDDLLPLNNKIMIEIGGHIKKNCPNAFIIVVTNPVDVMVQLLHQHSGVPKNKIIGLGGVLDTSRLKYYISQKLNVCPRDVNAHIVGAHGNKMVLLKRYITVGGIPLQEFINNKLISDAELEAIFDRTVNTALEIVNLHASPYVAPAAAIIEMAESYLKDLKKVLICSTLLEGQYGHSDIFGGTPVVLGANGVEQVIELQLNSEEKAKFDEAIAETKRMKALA
row,Structure (SMILES),inhibition [%]
1,O=C1COc2ccc3ccccc3c21,6
2,Cc1cccc2[nH]c(-c3cccc(-c4cccc(CNCC5CCCO5)c4)c3)nc12 (stereo not given),-3
3,CCCCCCN1CCC(CNCc2cccc([N+](=O)[O-])c2)CC1,-1
4,O=C(NCCc1ccccc1)[C@H](Cc1ccccc1)Nc1ccnc(NCC2CCCCC2)n1,2
5,CCOC(=O)c1cn(CC)c2cc(N(C)CCc3ccc(OC)c(OC)c3)c(F)cc2c1=O,4
6,O=C(Nc1cccc(CN2CCCN(Cc3cccc(Cl)c3)CC2)c1)c1ccc(-c2ccccc2)cc1,1
7,C=CCC(C(=O)Nc1ccnc2ccc(OC)cc12)C1CCN(CCCCCCC)CC1 (stereo not given),-7
8,O=C(C=Cc1ccc(Cl)c(Cl)c1)NCCCCCN1CCC(CCNC(=O)c2ccc3c(c2)OCO3)CC1,-3
9,COc1cc2ncnc(Nc3ccc4nc(Cc5ccccc5)[nH]c4c3)c2cc1OC,0
10,COc1ccc(-n2nc(C(=O)NCc3ccccc3OC)c3ccccc3c2=O)cc1,0
11,CCc1ccccc1OCCCON1C(N)=NC(N)=NC1(C)C,-2
12,CC(C)c1cc2c(ccc3nc(N)nc(N)c32)[nH]1,2
13,Cc1cc(N2CCCCC2)nc2ccc(NC(=O)c3cncc(Br)c3)cc12,0
14,CC1CCN(CCNC(=O)c2ccc3c(=O)n(Cc4ccc(Cl)cc4)c(=S)[nH]c3c2)CC1,4
15,CCC[C@@H]([C@@H](CC(C)C)C(=O)N[C@H](C(=O)Nc1nccs1)C(C)(C)SCCNC(=O)OCC)N(O)C=O,-7
16,COc1ccc(NC(=O)N2CCc3ccc(OCCN(C(C)C)C(C)C)cc32)cc1C(F)(F)F,-2
17,c1ccc2nc(NCCCCCCCCNc3ccc4ccccc4n3)ccc2c1,-5
18,O=C(Nc1cccc(-c2cccc(-c3nc4ccc(F)cc4[nH]3)c2)c1)Nc1ccc(F)c(F)c1F,4
19,Cc1ccc(C2=NNC3(S2)C(=O)N(C)c2ccccc23)cc1 (stereo not given),5
20,Cc1c(N)ccc2[nH]c(-c3ccc(N)cc3)nc12,0

row,Structure (SMILES),inhibition [%]
1,Fc1cccc(Nc2nc(NCc3ccc(Cl)c(Cl)c3)nc(Nc3cccc(F)c3)n2)c1,3
2,CC1(C)N=C(NC(=O)c2ccc([N+](=O)[O-])cc2)N=C(N)N1OCc1ccc2ccccc2c1,-8
3,O=[N+]([O-])c1cccc(C=NNc2ccnc3cc(F)ccc23)c1,-1
4,CC(C)OC(=O)c1ccccc1S(N)(=O)=O,1
5,COc1ccc(CC(=O)NC2CCN(c3ccnc4cc(Cl)ccc34)C2)cc1 (stereo not given),-8
6,Cc1nc2nc(N)nc(N)c2c(C)c1Cc1ccc(C#N)cc1,1
7,COc1ccc(S(=O)(=O)N2CCC3(CC2)OCC(=O)NC3c2ccc(Cl)c(Cl)c2)cc1 (stereo not given),-2
8,COC(=O)c1ccc(OCC(C)NCC(O)c2cccc(C(F)(F)F)c2)cc1 (stereo not given),-2
9,COc1ccc2nccc([C@@H](O)CN3CCC(NC(=O)/C=C/c4ccc5ccccc5n4)CC3)c2c1,1
10,COc1ccc2nccc([C@@H](O)CN3CCC(NCCNc4ccccn4)CC3)c2c1,-4
11,CS(=O)(=O)c1ccc(CCNCc2ccc(-c3ccc(CN(C(=O)C4CC(=O)c5ccccc54)C4Cc5ccccc5C4)cc3)nc2)cc1 (stereo not given),-7
12,Cc1c(C)c2c(c(C)c1O)CC[C@@](C)(C(=O)N1CCC(CCN3CCC(c4c[nH]c5ccccc45)CC3)CC1)O2,6
13,Cc1noc(C)c1S(=O)(=O)N(C)Cc1ccc(-c2ccc(Cl)cc2)o1,-3
14,CCC(C)(CC)C(=O)n1ncc2c3c(N)nc(N)nc3ccc21,-4
15,Clc1ncccc1-c1nc(NCCC(c2ccccc2)c2ccccc2)no1,3
16,CCCCCCN1CCCN(Cc2ccc(C(=O)Nc3cccc(CC)c3)cc2)CC1,-3
17,Cc1ccc(NC(=S)N2CCCN(CCCCCNC(=O)/C=C/c3ccc(Cl)c(Cl)c3)CC2)cc1Cl,5
18,CCOc1cc(C(=O)NCc2cc(Cl)cc(Cl)c2)ccc1-c1nc2ccc(Cl)cc2[nH]1,-3
19,COc1cc(C(F)(F)F)cc2[nH]c(CNCCCNc3nc4ccccc4[nH]3)cc12,2
20,NC1=Nc2ccc(Cl)cc2C1(O)c1ccccc1 (stereo not given),-3

# Test system: not listed separately
# Experiment: inhibition of 3D7 malaria parasite growth – strain 3D7 (AID 2306);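 further: 0% = DMSO wells and 100% = chloroquine plus artemisinin control wells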
# Conditions: P. falciparum 3D7 erythrocytic growth, LDH absorbance, 72 h; at 2 µM; stronger effect = higher value
row,Structure (SMILES),growth inhibition
1,O=C1COc2ccc3ccccc3c21,99% (active)
2,Cc1cccc2[nH]c(-c3cccc(-c4cccc(CNCC5CCCO5)c4)c3)nc12 (stereo not given),101% (active)
3,CCCCCCN1CCC(CNCc2cccc([N+](=O)[O-])c2)CC1,95% (active)
4,O=C(NCCc1ccccc1)[C@H](Cc1ccccc1)Nc1ccnc(NCC2CCCCC2)n1,86% (active)
5,CCOC(=O)c1cn(CC)c2cc(N(C)CCc3ccc(OC)c(OC)c3)c(F)cc2c1=O,92% (active)
6,O=C(Nc1cccc(CN2CCCN(Cc3cccc(Cl)c3)CC2)c1)c1ccc(-c2ccccc2)cc1,86% (active)
7,C=CCC(C(=O)Nc1ccnc2ccc(OC)cc12)C1CCN(CCCCCCC)CC1 (stereo not given),86% (active)
8,O=C(C=Cc1ccc(Cl)c(Cl)c1)NCCCCCN1CCC(CCNC(=O)c2ccc3c(c2)OCO3)CC1,99% (active)
9,COc1cc2ncnc(Nc3ccc4nc(Cc5ccccc5)[nH]c4c3)c2cc1OC,87% (active)
10,COc1ccc(-n2nc(C(=O)NCc3ccccc3OC)c3ccccc3c2=O)cc1,102% (active)
11,CCc1ccccc1OCCCON1C(N)=NC(N)=NC1(C)C,95% (active)
12,CC(C)c1cc2c(ccc3nc(N)nc(N)c32)[nH]1,93% (active)
13,Cc1cc(N2CCCCC2)nc2ccc(NC(=O)c3cncc(Br)c3)cc12,101% (active)
14,CC1CCN(CCNC(=O)c2ccc3c(=O)n(Cc4ccc(Cl)cc4)c(=S)[nH]c3c2)CC1,101% (active)
15,CCC[C@@H]([C@@H](CC(C)C)C(=O)N[C@H](C(=O)Nc1nccs1)C(C)(C)SCCNC(=O)OCC)N(O)C=O,95% (active)
16,COc1ccc(NC(=O)N2CCc3ccc(OCCN(C(C)C)C(C)C)cc32)cc1C(F)(F)F,90% (active)
17,c1ccc2nc(NCCCCCCCCNc3ccc4ccccc4n3)ccc2c1,100% (active)
18,O=C(Nc1cccc(-c2cccc(-c3nc4ccc(F)cc4[nH]3)c2)c1)Nc1ccc(F)c(F)c1F,100% (active)
19,Cc1ccc(C2=NNC3(S2)C(=O)N(C)c2ccccc23)cc1 (stereo not given),82% (active)
20,Cc1c(N)ccc2[nH]c(-c3ccc(N)cc3)nc12,97% (active)

row,Structure (SMILES),growth inhibition
1,Fc1cccc(Nc2nc(NCc3ccc(Cl)c(Cl)c3)nc(Nc3cccc(F)c3)n2)c1,99% (active)
2,CC1(C)N=C(NC(=O)c2ccc([N+](=O)[O-])cc2)N=C(N)N1OCc1ccc2ccccc2c1,95% (active)
3,O=[N+]([O-])c1cccc(C=NNc2ccnc3cc(F)ccc23)c1,100% (active)
4,CC(C)OC(=O)c1ccccc1S(N)(=O)=O,97% (active)
5,COc1ccc(CC(=O)NC2CCN(c3ccnc4cc(Cl)ccc34)C2)cc1 (stereo not given),101% (active)
6,Cc1nc2nc(N)nc(N)c2c(C)c1Cc1ccc(C#N)cc1,96% (active)
7,COc1ccc(S(=O)(=O)N2CCC3(CC2)OCC(=O)NC3c2ccc(Cl)c(Cl)c2)cc1 (stereo not given),91% (active)
8,COC(=O)c1ccc(OCC(C)NCC(O)c2cccc(C(F)(F)F)c2)cc1 (stereo not given),94% (active)
9,COc1ccc2nccc([C@@H](O)CN3CCC(NC(=O)/C=C/c4ccc5ccccc5n4)CC3)c2c1,91% (active)
10,COc1ccc2nccc([C@@H](O)CN3CCC(NCCNc4ccccn4)CC3)c2c1,101% (active)
11,CS(=O)(=O)c1ccc(CCNCc2ccc(-c3ccc(CN(C(=O)C4CC(=O)c5ccccc54)C4Cc5ccccc5C4)cc3)nc2)cc1 (stereo not given),90% (active)
12,Cc1c(C)c2c(c(C)c1O)CC[C@@](C)(C(=O)N1CCC(CCN3CCC(c4c[nH]c5ccccc45)CC3)CC1)O2,98% (active)
13,Cc1noc(C)c1S(=O)(=O)N(C)Cc1ccc(-c2ccc(Cl)cc2)o1,100% (active)
14,CCC(C)(CC)C(=O)n1ncc2c3c(N)nc(N)nc3ccc21,94% (active)
15,Clc1ncccc1-c1nc(NCCC(c2ccccc2)c2ccccc2)no1,94% (active)
16,CCCCCCN1CCCN(Cc2ccc(C(=O)Nc3cccc(CC)c3)cc2)CC1,85% (active)
17,Cc1ccc(NC(=S)N2CCCN(CCCCCNC(=O)/C=C/c3ccc(Cl)c(Cl)c3)CC2)cc1Cl,93% (active)
18,CCOc1cc(C(=O)NCc2cc(Cl)cc(Cl)c2)ccc1-c1nc2ccc(Cl)cc2[nH]1,101% (active)
19,COc1cc(C(F)(F)F)cc2[nH]c(CNCCCNc3nc4ccccc4[nH]3)cc12,102% (active)
20,NC1=Nc2ccc(Cl)cc2C1(O)c1ccccc1 (stereo not given),100% (active)

# Reference: PubChem BioAssay
